Bioassay records from PubChem BioAssay.
12-LOX inh: Primary qHTS assay for inhibitors of human arachidonate 12S-lipoxygenase (ALOX12): Round 2 | Potency, µM (doses to about 108 µM), hits mostly inhibitors | AID 1671190, 2021 | purified 12hLO, xylenol orange hydroperoxide absorbance | hit rate 1.1% among 580,000
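Hydroperoxide product was detected by ferrous iron/xylenol orange as the 573 to 405 nm absorbance ratio. Arachidonic acid at 40 uM (final) was turned over for 30 min at room temperature by 150 nM human 12hLO, pH 7.0 Hepes buffer, after 15 min compound preincubation.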
G9a inh: qHTS Assay for Inhibitors of Histone Lysine Methyltransferase G9a; Histone-lysine N-methyltransferase EHMT2 (Homo sapiens), Q96KQ7; G9a H3K9 monomethylation, AlphaScreen, 2 h; Potency, µM (top dose mostly 102 µM), usual class: inhibitors; hit rate 8.8% among 350,000; AID 504332, 2011; also: nearly all actives have a fitted effect of over 75% in size
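Compounds were preincubated with 20 nM G9a for 15 min, after which biotinylated H3K9 peptide (500 nM) and SAM (20 uM) started a 2 h room-temperature reaction. Monomethylated product was quantified by antibody-based AlphaScreen chemiluminescence.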
PLK1 PBD block: qHTS for Inhibitors of PLK1-PDB (polo-like kinase 1 - polo-box domain): Primary Screen; Potency, µM, actives largely listed as inhibitors; Plk1 PBD binding of FITC phosphopeptide, fluorescence polarization; hit rate 2.8% among 360,000; AID 720504, 2013; Serine/threonine-protein kinase PLK1 (Homo sapiens), P53350; also: series mostly up to about 57 µM; nearly all actives have a fitted effect of over 65% in size
JMJD2A Tudor: qHTS Assay for Inhibitors of JMJD2A-Tudor Domain | AlphaScreen JMJD2A-Tudor / H3K4me3 peptide binding | Potency, µM (highest dose often 114 µM), most hits filed as inhibitors | hit rate 4.4% among 390,000 | AID 504339, 2011; also: nearly all actives have a fitted effect of over 50% in size
HP1b binding inh: HTS for Inhibitors of HP1-beta Chromodomain Interactions with Methylated Histone Tails. Chromobox protein homolog 1 (Homo sapiens), P83916. AlphaScreen HP1-beta / biotin-H3K9me3 peptide binding. Potency, µM (top dose mostly 114 µM), usual class: inhibitors. hit rate 0.56% among 390,000; also: nearly all actives have a fitted effect of over 70% in size
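Compound inhibition of the preformed complex between 50 nM HP1-beta and 50 nM biotinylated H3K9me3 peptide was read by AlphaScreen. Buffer was PBS pH 7.4 with 0.01% Tween-20. Incubations ran 30 min at room temperature, with 10 ug/mL donor/acceptor beads.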
BAZ2B block: qHTS Assay for Inhibitors of BAZ2B. AlphaScreen BAZ2B-H3K14Ac peptide displacement. hit rate 4.4% among 360,000. Potency, µM (titrated, usually from 114 µM), hits mostly inhibitors. Bromodomain adjacent to zinc finger domain protein 2B (Homo sapiens), Q9UIF8; also: nearly all actives have a fitted effect of over 60% in size
Target sequence (Q9UIF8 whole entry, looked up, the tested form may be a part): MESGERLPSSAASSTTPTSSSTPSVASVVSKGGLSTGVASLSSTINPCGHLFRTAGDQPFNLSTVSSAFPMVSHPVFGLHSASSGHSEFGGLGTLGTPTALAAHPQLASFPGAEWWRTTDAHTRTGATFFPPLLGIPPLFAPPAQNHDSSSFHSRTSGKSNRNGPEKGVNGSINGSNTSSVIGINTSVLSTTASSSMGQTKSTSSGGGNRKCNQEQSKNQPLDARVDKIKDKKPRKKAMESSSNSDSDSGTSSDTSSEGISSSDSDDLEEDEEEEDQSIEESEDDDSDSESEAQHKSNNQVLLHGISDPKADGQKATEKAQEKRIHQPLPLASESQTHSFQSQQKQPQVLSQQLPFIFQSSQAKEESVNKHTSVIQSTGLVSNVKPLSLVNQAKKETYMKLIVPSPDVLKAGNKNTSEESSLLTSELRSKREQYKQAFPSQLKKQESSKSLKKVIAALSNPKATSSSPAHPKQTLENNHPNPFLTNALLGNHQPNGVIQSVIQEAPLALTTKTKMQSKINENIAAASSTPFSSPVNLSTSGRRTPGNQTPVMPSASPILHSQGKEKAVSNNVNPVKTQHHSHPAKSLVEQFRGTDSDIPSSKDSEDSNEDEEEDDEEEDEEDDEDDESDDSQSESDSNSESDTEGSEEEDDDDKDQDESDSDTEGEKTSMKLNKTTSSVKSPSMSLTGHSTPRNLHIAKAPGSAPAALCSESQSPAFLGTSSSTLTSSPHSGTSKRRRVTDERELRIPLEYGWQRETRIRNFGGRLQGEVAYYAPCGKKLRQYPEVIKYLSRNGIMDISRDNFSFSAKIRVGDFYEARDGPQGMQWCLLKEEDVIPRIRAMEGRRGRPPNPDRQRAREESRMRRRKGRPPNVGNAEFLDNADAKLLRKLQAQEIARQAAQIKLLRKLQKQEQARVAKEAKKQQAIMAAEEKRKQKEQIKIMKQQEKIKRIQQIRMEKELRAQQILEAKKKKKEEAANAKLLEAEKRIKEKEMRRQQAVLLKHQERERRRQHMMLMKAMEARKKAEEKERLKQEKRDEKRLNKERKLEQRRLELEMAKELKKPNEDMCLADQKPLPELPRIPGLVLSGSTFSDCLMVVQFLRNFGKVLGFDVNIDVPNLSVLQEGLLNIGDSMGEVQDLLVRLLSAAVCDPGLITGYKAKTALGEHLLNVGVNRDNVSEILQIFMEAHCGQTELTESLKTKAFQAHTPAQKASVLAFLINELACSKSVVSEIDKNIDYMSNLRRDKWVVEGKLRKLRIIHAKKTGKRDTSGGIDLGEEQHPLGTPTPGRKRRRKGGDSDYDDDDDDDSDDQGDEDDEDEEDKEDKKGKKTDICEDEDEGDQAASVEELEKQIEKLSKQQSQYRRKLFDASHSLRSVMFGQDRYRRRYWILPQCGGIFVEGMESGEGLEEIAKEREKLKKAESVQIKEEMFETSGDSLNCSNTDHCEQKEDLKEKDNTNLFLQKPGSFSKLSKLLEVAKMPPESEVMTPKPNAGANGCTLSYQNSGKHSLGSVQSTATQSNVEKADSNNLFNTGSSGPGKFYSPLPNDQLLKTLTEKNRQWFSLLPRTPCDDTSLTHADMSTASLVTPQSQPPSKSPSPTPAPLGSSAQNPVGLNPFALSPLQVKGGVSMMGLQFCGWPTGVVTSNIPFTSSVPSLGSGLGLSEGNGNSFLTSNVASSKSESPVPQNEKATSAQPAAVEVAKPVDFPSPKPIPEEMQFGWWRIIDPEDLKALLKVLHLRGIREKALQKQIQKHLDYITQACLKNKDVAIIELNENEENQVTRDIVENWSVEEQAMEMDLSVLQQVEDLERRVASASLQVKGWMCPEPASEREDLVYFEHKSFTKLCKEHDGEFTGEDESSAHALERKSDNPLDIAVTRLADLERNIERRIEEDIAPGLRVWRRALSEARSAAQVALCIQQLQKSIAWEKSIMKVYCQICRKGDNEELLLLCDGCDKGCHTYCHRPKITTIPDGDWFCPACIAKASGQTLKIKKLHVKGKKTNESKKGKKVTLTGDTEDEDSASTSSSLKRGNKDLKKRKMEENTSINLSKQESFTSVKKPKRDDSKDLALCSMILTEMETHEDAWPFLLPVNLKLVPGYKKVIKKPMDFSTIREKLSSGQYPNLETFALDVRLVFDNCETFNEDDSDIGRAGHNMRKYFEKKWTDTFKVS
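BAZ2B 50 nM plus b-H3(5-23)K14Ac 50 nM, PBS pH 7.4/0.01% Tween-20, 30 min RT; compound added (max 110 uM), 30 min RT; streptavidin donor/Ni-chelate acceptor beads 10 ug/mL final, 20 min dark; AlphaScreen read.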
Numbers stand for hits; – = inactive; ? = inconclusive; · = no result given; [ ] = another dose, or the depositor's remark. Only some compounds are listed: those with a hit (about 9% of all), similar ones and a draw of the others. Calls follow the shape of the dose curve; as a rule, active = well fitted curve in the direction sought with a large enough effect; inconclusive = small, poorly fitted or top-dose-only effect, or another doubt; inactive = no such curve, though single readings can be large; an effect the other way counts as inactive or inconclusive.

SMILES | 12-LOX inh | G9a inh | PLK1 PBD block | JMJD2A Tudor | HP1b binding inh | BAZ2B block
CN(C(=O)c1cccc(Nc2ccc(-c3ccc4c(c3)OCCO4)nn2)c1)C1CCCCC1 | – | ? | – | – | – | –
COc1cccc(N2CC(C(=O)Nc3nnc(SCCC4OCCO4)s3)CC2=O)c1 (stereo not drawn) | – | 28µM | ? | – | – | –
Nc1cc2c(cc1C(=O)c1cccc(Br)c1)OCCO2 | – | 18µM | – | 45µM | ? | 35µM
CCOc1cccc2sc(N(CCCN(C)C)C(=O)c3ccc(S(=O)(=O)N(C)Cc4ccccc4)cc3)nc12 | ? | ? | – | – | – | –
CN(C(=S)NC(=O)Cc1ccccc1)c1ccccc1 | ? | · | 30µM | – | – | –
CCn1ncc([N+](=O)[O-])c1C(=O)Nc1cc(C)on1 | – | – | – | – | – | –
O=C(O)C1C2C=CC(CC2)C1C(=O)O (stereo not drawn) | – | 45µM | ? | – | 79µM | 50µM
C=CCn1c(Cc2ccc(OCC)cc2)nnc1SCC(N)=O | – | –[12.7 µM] | – | – | – | –
CCOc1ccc(C(=O)NCC(=O)N2CCN(C/C=C/c3ccccc3)CC2)cc1OCC | – | –[2.33 µM] | – | – | – | –
O=C(C[n+]1cccc2ccccc21)c1ccccc1 | – | 45µM | – | – | – | –
COc1cc(/C=N/Nc2nc(Nc3ccc(C)cc3)nc(-n3nc(C)cc3C)n2)cc(OC)c1OC | – | – | – | – | – | –
Cn1nnc2c[n+](CC(=O)c3ccc4ccccc4c3)cc(Br)c21 | – | 56µM | – | – | – | ?
CCn1cc(C(=O)O)c(=O)c2cnc(N3CCN(C(=S)NC(=O)c4ccc(Br)cc4)CC3)nc21 | · | · | ? | 56µM | – | –
COc1ccc2o/c(=N\O)c(C(=O)Nc3ccccc3OC)cc2c1 | ? | 1.6µM | – | – | – | –
CCCNC(=O)COc1ccc2c(=O)c(-c3ccc(OC)c(OC)c3)c(C)oc2c1 | – | · | · | · | · | ·
CCN(CC)C(=O)CS(=O)(=O)CC(=O)Nc1cc(OCCOC)c(Cl)cc1Cl | – | 50.1µM | – | – | – | –
O=C(Nc1cccc(C(F)(F)F)c1)N1CC2CCCN2c2ccccc21 (stereo not drawn) | – | ? | · | 50.1µM | ? | 28.2µM
O=C(CN1CCN(c2nc(-c3ccc(F)cc3)cs2)CC1)NCc1ccc2c(c1)OCO2 | – | 39.8µM | – | ? | – | ?
C=CCn1c(CSc2nc3ccccc3s2)n[nH]c1=S | ? | 4.5µM | – | 50µM | – | –
CC1(C)CC(=O)C(C(C2=C(O)CC(C)(C)CC2=O)c2cccs2)C(=O)C1 (stereo not drawn) | · | 45µM | 4.7µM | – | – | –
N#Cc1nc(COc2cccc(Cl)c2)oc1NCc1ccc2c(c1)OCO2 | 13µM | · | · | · | · | ·
CCC(C)c1ccccc1N1CC(C(=O)Nc2ccc(S(=O)(=O)N3CCOCC3)cc2)CC1=O (stereo not drawn) | – | 50µM | – | – | – | –
COCCSc1nnc(NC(=O)c2ccc([N+](=O)[O-])cc2)s1 | – | – | – | – | – | –
COc1ccccc1N1CCN(CC(=O)c2ccc3ccn(C(C)=O)c3c2)CC1 | · | 11.2µM | – | – | – | –
Cn1c(=O)c2c(nc(SCC(=O)O)n2Cc2cccc(C(F)(F)F)c2)n(C)c1=O | – | 14µM | – | – | – | –
SMILES | 12-LOX inh | G9a inh | PLK1 PBD block | JMJD2A Tudor | HP1b binding inh | BAZ2B block
O=C(Cc1ccccc1[N+](=O)[O-])NCc1ccc(Cl)cc1Cl | – | ? | – | – | – | –
CCOC(=O)c1c(/N=C/c2cccc([N+](=O)[O-])c2O)sc2c1CCC2 | ? | · | 27µM | ? | ? | ?
Cc1nnc(C)n1/N=C/c1cccn1C | – | – | 3µM | –[11.4 µM] | – | –
O=Cc1cnc2ccccc2c1-c1ccccc1 | – | – | – | – | – | –
OCCNCCCCCOc1ccc(F)cc1 | ? | – | – | – | – | –
S=c1[nH]nc(C2CCCCC2)n1/N=C/c1ccccc1Cl | ? | 2.2µM | 13µM | 22µM | ? | ?
CS(=O)(=O)N1CCC(CC(=O)N2CCOCC2)C1 (stereo not drawn) | – | · | · | · | · | ·
CCn1c(-c2ccc(S(=O)(=O)N3CCOCC3)cc2)csc1=Nc1ccc(C)c(Cl)c1 | – | –[12.7 µM] | · | – | – | –
COc1ccc(CN(Cc2ccc(C(=O)O)cc2)C(=S)Nc2cc(C)cc(C)c2)cc1OC | – | – | – | – | – | –
Cc1cc2c(cc1S(=O)(=O)N(C)CC(=O)N1CCc3ccccc31)OC(C)C(=O)N2 (stereo not drawn) | – | · | · | · | · | ·
O=C(C1CC1)N(Cc1nc2ccccc2c(=O)[nH]1)Cc1cccs1 | – | – | 15µM | –[11.4 µM] | – | –
Fc1ccc(NC(=S)NCc2ccc3c(c2)OCO3)cc1 | ? | – | – | – | – | –
Cc1cc(NC(=O)CSc2nnnn2Cc2ccccc2)no1 | – | – | 21µM | –[11.4 µM] | – | –
Cc1cccc(C)c1NC(=O)Cn1cc(S(=O)(=O)Cc2ccc(F)cc2)c2ccccc21 | 50.1µM | – | · | ? | – | ?
O=C(COC(=O)c1cc(-c2ccco2)nc2ccccc12)NCc1ccc2c(c1)OCO2 | ? | 13µM | – | – | – | –
COc1ccccc1C(=O)C1CCCN(C(=O)c2cn3cc(Cl)ccc3n2)C1 (stereo not drawn) | ? | 28µM | – | – | – | –
CCCC(C)NC(=O)c1c2c(nc3ccccc13)CCC2 (stereo not drawn) | – | – | – | – | – | 50µM
COc1ccc2[nH]c3c(=O)n(CCCC(=O)NC4CCCCC4C)c(=S)[nH]c3c2c1 (stereo not drawn) | ? | · | 30µM | – | – | ?
CCOC(=O)C1=C(COC(=O)CCOc2cccc(C)c2)NC(=O)NC1C (stereo not drawn) | – | – | – | – | – | –
O=C(c1ccco1)N(Cc1cccs1)C1CCS(=O)(=O)C1 (stereo not drawn) | – | –[12.7 µM] | – | – | – | –
CN(C)S(=O)(=O)c1ccc(C(=O)Nc2nnc(-c3cccs3)o2)cc1 | – | – | ? | 79µM | – | ?
COc1cc(OC)c2c(C)cc(=O)oc2c1C(CCN1CCCC(C)C1)c1ccc(N(C)C)cc1 (stereo not drawn) | · | · | · | 28µM | ? | ·
Cc1c(C(=O)NC2CC2)oc2ccccc12 | – | –[12.7 µM] | – | – | – | –
CCOc1ccc(-n2ccnc(SCC(=O)Nc3ccc(OC)cc3OC)c2=O)cc1 | – | 35µM | ? | ? | – | ?
Cc1ccccc1S(=O)(=O)Cc1ccc(C(=O)NC2CCCCC2C)o1 (stereo not drawn) | – | – | – | – | – | –
